# Lassa entry inh – Lassa virus entry inhibition | Lassa virus pseudotype entry inhibition, cell reporter | Potency, µM (titrated, usually from 37.9 µM), without a hit: top-dose activity change, negative = inhibition, usual class: inhibitors | 1.2% of 300,000 active; calls by dose curve; tested in HEK293 cells; note: nearly all actives have a fitted effect of over 50% in size
# FMDV inh – foot and mouth disease virus antiviral activity. FMDV antiviral cell-based qHTS. Potency, µM (titrated, usually from 57.9 µM), without a hit: top-dose activity change, negative = inhibition, most hits filed as inhibitors. 1.2% of 410,000 active. AID 1159524; calls by dose curve; tested in HEK293T cells; note: read-out not given here; nearly all actives have a fitted effect of over 45% in size
# Marburg entry inh – Marburg virus entry inhibition; Potency, µM (titrated, usually from 37.8 µM), inactives show at the highest dose activity change, negative = inhibition, usual class: inhibitors; AID 540276; 1.8% of 300,000 active; Marburg virus pseudotyped entry inhibition, cell reporter; calls by dose curve; tested in HEK293 cells
# RE007 growth inh – less growth of the S. pombe RE007 Vpr strain; S. pombe RE007 Vpr strain, BacTiter-Glo ATP luminescence, 24 h; Potency, µM (highest dose often 92.2 µM), for the others: at the highest dose activity change, negative = less growth, most hits filed as inhibitors; 0.21% of 360,000 active; active = well fitted falling curve with a large enough effect; inconclusive = small, poorly fitted or top-dose-only effect; inactive = no such curve, though single readings can be large or run the other way; note: nearly all actives have a fitted effect of over 50% in size
#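 Fission yeast strain RE007, carrying one chromosomally integrated HIV-1 vpr copy, was seeded at OD 0.01 in PMG+AL medium with 23 nL pinned compound. After 24 h at 30 °C and 99% humidity, viability was read by BacTiter-Glo luminescence.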
# Sm TGR block – blocks Schistosoma mansoni thioredoxin glutathione reductase; Q962Y6; purified TGR, DTNB reduction, TNB absorbance 405 nm; Potency, µM (top dose mostly 114 µM), inactives show top-dose activity change, negative = inhibition, most hits filed as inhibitors; 3% of 360,000 active; AID 485364; note: nearly all actives have a fitted effect of over 60% in size
#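 Kinetic colorimetric format: TGR-catalysed, NADPH-driven DTNB reduction monitored via TNB absorbance. Enzyme dispensed at 20 nM; compound exposure 15 min at room temperature before reaction start.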
# HCV inhibitor – blocks hepatitis C virus | AID 651820 | 3.4% of 340,000 active | Potency, µM (top dose mostly 41.8 µM), without a hit: top-dose activity change, negative = inhibition, actives largely listed as inhibitors | Huh7.5.1 HCVcc-Cre infection, luciferase reporter, 44 h
#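 Whole-lifecycle infectious HCVcc-Cre system; cells 1,000/well, compound then virus (~0.5 moi) added 4 h after plating, 44 h culture. Luciferase read 15 sec following 15 min substrate incubation, room temp.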
# * = called active by the depositor; ? = inconclusive; . = no result given; ! = not confirmed by another sample; [ ] = another dose, or the depositor's remark. Compounds with a hit are over-represented: about 7.2% of the library has one in this group of screens. Unless noted, calls come from the whole dose curve; as a rule, active = well fitted curve in the direction sought with a large enough effect; inconclusive = small, poorly fitted or top-dose-only effect, or another doubt; inactive = no such curve, though single readings can be large; an effect the other way counts as inactive or inconclusive. % is set by controls: 0 for no effect and ±100 for the full control effect; potency is the fitted concentration of half-maximal effect.
SMILES,Lassa entry inh,FMDV inh,Marburg entry inh,RE007 growth inh,Sm TGR block,HCV inhibitor
CCCCCCCCSC1=CC(=O)C(OC)=C(OC)C1=O,.,17.8µM*,.,-7.8%,.,.
Cn1cccc1/C=C1\CCC/C(=C\c2cccn2C)C1=O,1.5%,-16.5%,?,-19.1%,-28.8%,12.6µM*
c1ccc(-c2cn3ccccc3n2)cc1,-15.9%[46.1 µM],3.9%,11.2µM*,-15.2%,.,1.7%
N/C(=N\OC(=O)c1ccccc1Cl)c1cccc([N+](=O)[O-])c1,.,13.1%,.,5.6%,-2.7%,8.6%
CC(=O)Nc1ccc(S(=O)(=O)N(C)CC(=O)OCC(=O)N2CCCCCC2)cc1,4.9%[46.1 µM],-12.4%,11.9%[46.1 µM],1.1%,5.7%,13.5%
O=C(NCCc1ccc(Cl)cc1)C1CCN(C(=O)c2sccc2-n2cccc2)CC1,-23.3%,?,?,-1.3%,0.0%,8.91µM*
COC(=O)c1ccc(NC(=S)NCCc2cccc(C)c2)cc1,7.6%,-11.7%,-23.5%,-14.0%,-3.4%,22.4µM*
O=C(NCCCCc1ccccc1)c1cccc(NC(=O)c2ccccc2)c1,11.9%[46.1 µM],3.8%,.,-13.7%,.,-59.8%
COC(=O)[C@]12CCCCC=C1N(Cc1ccc(Cl)cc1Cl)C(=O)[C@H](CC(=O)NCc1ccc(OC)c(OC)c1)C2,.,31.6µM*,.,20.7%,.,.
O=C(CCN1CCc2ccccc2C1)c1ccc2c(c1)OCCO2,?,8.9%,-12.3%,7.94µM*,0.282µM*,10µM*
CC(=O)NC(Cc1c[nH]c2ccccc12)C(=O)OCC(=O)Nc1ccc2c(c1)OCO2 (configuration not stated),-4.3%,-5.1%,?,1.8%,10µM*,3.2%
O=C(Cc1ccccc1[N+](=O)[O-])Nc1ccccc1C(=O)N1CCCC1,8.5%[46.1 µM],3.7%,17.1%[46.1 µM],6.9%,5.2%,16.5%
CSc1ccc(C2c3[nH]c4ccccc4c3CCN2C(=O)c2ccnn2C)cc1 (configuration not stated),?,17.2%,?,13.0%,0.0%,2.2%
Cc1cccc[n+]1CCCCCCCCCC[n+]1ccccc1C,?,-7.3%,?,-10.7%,-7.2%[57.1 µM],?
CCOc1ccc(CCNC(=O)c2cccc(S(=O)(=O)N3CCN(C(C)=O)CC3)c2)cc1OCC,30.8%,-6.2%,-3.5%,5.9%,-19.5%,?
COC(=O)c1ccc2c(=O)n(CCCCCC(=O)N3CCN(c4ccc(Cl)cc4)CC3)c(=O)[nH]c2c1,-2.2%[46.1 µM],-1.8%,.,.,4.6%,.
CCOc1ccc(C(=O)OCc2cc(=O)n3nc(C4CC4)sc3n2)cc1,11.7%[46.1 µM],-13.1%,.,.,1.8%,.
COc1ccc(CCNC(=O)c2cc(C3CC3)nc3c2cnn3C(C)C)cc1,.,-24.8%,.,-9.4%,-22.8%,10µM*
CC1CN(CC(=O)NCC2(N3CCOCC3)CCCC2)Cc2cc(Cl)ccc2O1 (configuration not stated),.,-3.8%,.,.,.,.
COc1ccccc1NC(=O)c1ccc2c(c1)OCO2,?,16.1%,-0.1%[46.1 µM],-14.7%,8.1%,7.0%
COc1cc(N2CCN(C(C)C)CC2)ccc1Nc1nc(Nc2ccc(F)cc2C(N)=O)c2cc[nH]c2n1,25µM*,.,.,.,.,.
Cc1cccc(NC(=O)CSc2nnc(-c3cnccn3)n2Cc2ccco2)c1,2.4%,-19.0%,27.5%,0.2%,?,-1.5%
CCN(CC(=O)Nc1c(F)cccc1F)C(=O)c1cc(-c2cccs2)nn1-c1ccccc1,-10.8%[46.1 µM],?,1.1%,-8.6%,-6.4%,14.1µM*
Cc1c(C(=O)OCC2CCCO2)[nH]c2c1C(=O)CC(c1ccc(N(C)C)cc1)C2 (configuration not stated),.,20µM*,0.9%,10.7%,-12.3%,?
N=C1C(c2nc3ccccc3s2)=C(O)CN1Cc1ccccc1,-16.4%,33.6%,?,-6.6%,3.8%,?
SMILES,Lassa entry inh,FMDV inh,Marburg entry inh,RE007 growth inh,Sm TGR block,HCV inhibitor
CCc1nc(SCC(=O)N2CCCc3ccccc32)c2oc3ccccc3c2n1,18.3µM*,-0.8%,?,14.5%[3.69 µM],-14.8%,11.2µM*
COc1ccc(CCNc2nc(C)nc3c2oc2ccccc23)cc1OC,12.6µM*,17.8µM*,12.6µM*,-6.5%,0.8%,?
O=C(NCCNC[C@@H](O)COc1ccc(O)cc1)N1CCOCC1,.,-1.9%,.,.,.,.
O=C(NCc1ccc(Cl)cc1)C(=O)NCC(c1cccs1)S(=O)(=O)c1cccs1 (configuration not stated),?,-17.7%,.,.,?,.
COC(=O)C1=C[C@H]([C@@H](C)[C@H](OC)c2ccccc2Br)[C@H]2[C@H]1c1ccccc1N2C,?,.,-15.6%[14.2 µM],.,.,.
CCNC(=S)Nc1ccc(C)c(S(=O)(=O)Nc2ccccc2OC)c1,10.1%,43.6%,-24.5%[46.1 µM],-9.5%,2.82µM*,-3.5%
Cc1sc(N/N=C/c2cccs2)nc1-c1ccccc1,?,-14.3%,7.94µM*,-7.5%,0.4%,?
S=C(NCc1ccncc1)Nc1ccc(Br)cc1,-8.5%,43.2%,-18.7%,-14.8%,28.2µM*,-28.9%
O=C(NCc1ccccn1)[C@@H]1C[C@H]1[C@@H](NP(=O)(c1ccccc1)c1ccccc1)c1ccccc1,6.51µM*,10.8%,-16.4%,-23.9%,-4.3%,32.1%
CCCCNCCCOc1cccc(Cl)c1Cl,-0.7%,.,14.6µM*,-2.0%,-14.0%,-21.1%
O=c1c2c(-c3ccc(Cl)cc3)ccnc2[nH]n1-c1ccccc1,11.2%[46.1 µM],2.1%,19.4%[46.1 µM],.,10.2%,.
O=C(Nc1ccc(N2CCCCC2)c(S(=O)(=O)Nc2ccccc2Cl)c1)c1cccnc1,-23.2%,-5.6%,?,-3.7%,.,12.6µM*
C/C=C/C=C/C(=O)N1CC2(CC(c3cccc(NC(=O)/C=C/C)c3)=NO2)C[C@@H]1C(N)=O (some centres not stated),.,-12.4%,3.7%,8.9%,?,3.1%
CC(=O)N1CCN(c2ccc(NC(=O)c3cc4ccccc4o3)cc2)CC1,.,16.8%,.,1.6%,3.2%,?
COc1ccc(-c2nc3cc(F)ccc3cc2CN(C(=O)c2cccc(OC)c2)C2CC2)cc1,.,-11.5%,.,.,.,.
C/C=C\C=C\C(=O)Nc1cccc(C2=NOC3(C2)C[C@@H](C(N)=O)N(C(=O)C(c2ccccc2)c2ccccc2)C3)c1 (some centres not stated),.,-8.3%,.,-5.0%,1.78µM*,?
CNC(=S)N(CCc1c(C)[nH]c2ccc(C)cc12)Cc1cccs1,.,-9.0%,.,4.8%,5.0%,10µM*
COC(=O)c1ccccc1NC(=O)CN1CCN(C23CC4CC(CC(C4)C2)C3)CC1,?,-14.7%,5.8µM*,-10.6%,-1.9%,-13.5%
COCC(=O)N1CCC2(CC1)CCN(c1ncccn1)CC2,.,10.7%,.,.,.,.
Cc1ccc(-n2ncc(C(=O)NCc3ccco3)c2C2CCN(C(=O)OC(C)(C)C)CC2)c(C)c1,?,-20.4%,.,.,-12.4%,.
